Measurements: publication PMC7862700, “An all-to-all approach to the identification of sequence-specific readers for epigenetic DNA modifications on cytosine”

Assays:
Test in all cases: DAPPL (digital affinity profiling via proximity ligation, sequencing); 10 mM Tris-HCl pH 7.5, 50 mM NaCl, 1 mM DTT, 4% glycerol, room temperature, 30 min; GST-TFs on glutathione beads, 16-mer random dsDNA library, 0.1% formaldehyde crosslink after washing; high values mean tight binding
FEV = target: T1, FEV (Homo sapiens, UniProt Q99581 1-238); settings: protein: recombinant; tags: N-terminal GST; dsDNA, one strand shown
T1 sequence: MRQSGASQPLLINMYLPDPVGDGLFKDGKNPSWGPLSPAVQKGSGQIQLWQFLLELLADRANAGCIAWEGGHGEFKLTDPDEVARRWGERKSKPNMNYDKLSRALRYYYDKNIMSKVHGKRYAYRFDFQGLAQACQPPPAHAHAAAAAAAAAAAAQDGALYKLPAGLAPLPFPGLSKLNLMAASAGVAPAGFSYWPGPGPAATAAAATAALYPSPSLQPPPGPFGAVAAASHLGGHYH
In short: (§1)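 Sequencing on an Illumina NextSeq500 followed washing, crosslinking with 0.1% formaldehyde, proximity ligation (BsaI/T4 ligase, 1 h, 37 °C) and PCR amplification of pools that had been incubated for 30 min at room temperature with 200 nmole of a random double-stranded 16-mer DNA library in Tris/NaCl/DTT/glycerol buffer. Each pool held DNA-barcoded human transcription factors, expressed in yeast as GST fusions and captured on glutathione beads, plus a tag-only sample. Binding signal is a hexamer's read frequency for a factor divided by its frequency in the tag-only sample.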

ETV5 = ETV5 (Homo sapiens, UniProt P41161 1-510); settings: protein: recombinant; tags: N-terminal GST; dsDNA, one strand shown
ETV5, sequence (P41161 whole entry): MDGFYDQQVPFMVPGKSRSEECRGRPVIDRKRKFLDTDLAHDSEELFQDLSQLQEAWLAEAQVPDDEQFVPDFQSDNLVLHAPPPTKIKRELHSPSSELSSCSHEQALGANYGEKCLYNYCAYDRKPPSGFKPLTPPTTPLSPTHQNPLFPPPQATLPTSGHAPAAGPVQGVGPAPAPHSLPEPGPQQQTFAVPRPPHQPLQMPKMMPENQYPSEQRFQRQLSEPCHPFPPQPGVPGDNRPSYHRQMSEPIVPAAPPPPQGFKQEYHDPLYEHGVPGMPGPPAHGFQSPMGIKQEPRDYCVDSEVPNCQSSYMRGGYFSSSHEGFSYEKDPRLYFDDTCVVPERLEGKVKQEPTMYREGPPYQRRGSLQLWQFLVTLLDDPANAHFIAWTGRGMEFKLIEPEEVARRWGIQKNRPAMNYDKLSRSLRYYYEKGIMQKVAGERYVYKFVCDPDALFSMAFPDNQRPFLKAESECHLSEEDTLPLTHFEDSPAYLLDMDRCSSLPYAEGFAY
In short: as §1

HSF1 = HSF1 (Homo sapiens, UniProt Q00613 1-529); settings: protein: recombinant; tags: N-terminal GST; chain copies: 3; dsDNA, one strand shown
HSF1, sequence (Q00613 whole entry): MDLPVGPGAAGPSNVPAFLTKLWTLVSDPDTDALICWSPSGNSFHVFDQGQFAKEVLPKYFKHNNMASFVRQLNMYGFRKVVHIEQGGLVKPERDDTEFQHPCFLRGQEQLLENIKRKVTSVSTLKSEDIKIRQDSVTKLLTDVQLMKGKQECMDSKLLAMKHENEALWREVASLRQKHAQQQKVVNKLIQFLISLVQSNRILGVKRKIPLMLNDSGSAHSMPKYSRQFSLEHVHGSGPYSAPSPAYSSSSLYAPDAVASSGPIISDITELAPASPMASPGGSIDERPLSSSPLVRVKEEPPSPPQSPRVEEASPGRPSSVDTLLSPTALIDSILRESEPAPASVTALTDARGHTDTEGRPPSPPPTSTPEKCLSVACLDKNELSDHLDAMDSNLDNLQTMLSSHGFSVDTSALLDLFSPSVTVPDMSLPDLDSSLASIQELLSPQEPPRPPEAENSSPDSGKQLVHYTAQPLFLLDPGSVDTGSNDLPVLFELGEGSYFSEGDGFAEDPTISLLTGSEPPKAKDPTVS
In short: as §1

SPIC = target: T2, SPIC (Homo sapiens, UniProt Q8N5J4 1-248); settings: protein: recombinant; tags: N-terminal GST; dsDNA, one strand shown
T2 sequence: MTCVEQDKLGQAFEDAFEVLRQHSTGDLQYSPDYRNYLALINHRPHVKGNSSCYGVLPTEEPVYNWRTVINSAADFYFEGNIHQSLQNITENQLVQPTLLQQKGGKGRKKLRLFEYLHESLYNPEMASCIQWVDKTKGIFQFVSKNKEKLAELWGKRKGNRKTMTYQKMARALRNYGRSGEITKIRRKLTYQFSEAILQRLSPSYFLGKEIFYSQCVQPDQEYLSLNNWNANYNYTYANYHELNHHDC
In short: as §1

ELF4 = ELF4 (Homo sapiens, UniProt Q99607 1-663); settings: protein: recombinant; tags: N-terminal GST; dsDNA, one strand shown
ELF4, sequence (Q99607 whole entry): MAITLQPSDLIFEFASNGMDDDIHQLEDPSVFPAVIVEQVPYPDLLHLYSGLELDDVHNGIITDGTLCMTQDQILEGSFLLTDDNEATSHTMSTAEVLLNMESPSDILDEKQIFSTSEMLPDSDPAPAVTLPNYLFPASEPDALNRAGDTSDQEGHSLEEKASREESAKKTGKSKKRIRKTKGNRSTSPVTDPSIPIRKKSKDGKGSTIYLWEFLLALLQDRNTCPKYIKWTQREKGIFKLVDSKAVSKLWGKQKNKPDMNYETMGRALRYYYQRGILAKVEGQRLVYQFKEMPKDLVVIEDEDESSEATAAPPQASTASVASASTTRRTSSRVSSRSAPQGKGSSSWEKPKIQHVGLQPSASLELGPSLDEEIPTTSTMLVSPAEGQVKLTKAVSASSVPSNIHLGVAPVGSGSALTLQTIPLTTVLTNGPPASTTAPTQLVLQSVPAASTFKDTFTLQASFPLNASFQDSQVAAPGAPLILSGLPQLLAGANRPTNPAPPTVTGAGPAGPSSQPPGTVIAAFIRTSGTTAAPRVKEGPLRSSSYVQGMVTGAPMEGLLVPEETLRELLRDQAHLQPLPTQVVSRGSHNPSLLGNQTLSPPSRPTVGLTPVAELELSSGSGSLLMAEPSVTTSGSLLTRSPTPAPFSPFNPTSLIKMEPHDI
In short: as §1

ELK4 = target: T3, ELK4 (Homo sapiens, UniProt P28324-2 1-405); settings: protein: recombinant; tags: N-terminal GST; dsDNA, one strand shown
T3 sequence: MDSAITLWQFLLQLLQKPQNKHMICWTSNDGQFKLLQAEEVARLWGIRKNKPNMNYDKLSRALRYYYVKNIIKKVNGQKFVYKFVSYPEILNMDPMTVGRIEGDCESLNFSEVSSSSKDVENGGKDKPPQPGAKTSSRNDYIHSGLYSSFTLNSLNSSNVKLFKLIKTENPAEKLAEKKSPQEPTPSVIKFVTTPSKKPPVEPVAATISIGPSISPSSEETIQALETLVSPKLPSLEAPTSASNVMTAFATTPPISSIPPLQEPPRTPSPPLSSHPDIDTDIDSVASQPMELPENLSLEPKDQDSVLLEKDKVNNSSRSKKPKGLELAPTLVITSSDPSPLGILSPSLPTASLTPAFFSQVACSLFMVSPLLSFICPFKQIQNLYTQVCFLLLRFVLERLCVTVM
In short: as §1

ETV2 = target: T4, ETV2 (Homo sapiens, UniProt O00321 1-342); settings: protein: recombinant; tags: N-terminal GST; dsDNA, one strand shown
T4 sequence: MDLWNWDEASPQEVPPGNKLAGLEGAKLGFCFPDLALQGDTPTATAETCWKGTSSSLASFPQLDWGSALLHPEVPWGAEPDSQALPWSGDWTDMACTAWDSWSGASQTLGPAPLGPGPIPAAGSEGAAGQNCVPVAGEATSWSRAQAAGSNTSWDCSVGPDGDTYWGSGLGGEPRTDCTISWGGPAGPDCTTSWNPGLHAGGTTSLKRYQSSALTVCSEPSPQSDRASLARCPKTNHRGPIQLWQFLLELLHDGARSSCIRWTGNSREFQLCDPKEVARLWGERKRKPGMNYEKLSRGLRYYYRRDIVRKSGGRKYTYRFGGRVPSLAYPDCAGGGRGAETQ
In short: as §1

ELF3 = target: T5, ELF3 (Homo sapiens, UniProt P78545 1-371); settings: protein: recombinant; tags: N-terminal GST; dsDNA, one strand shown
T5 sequence: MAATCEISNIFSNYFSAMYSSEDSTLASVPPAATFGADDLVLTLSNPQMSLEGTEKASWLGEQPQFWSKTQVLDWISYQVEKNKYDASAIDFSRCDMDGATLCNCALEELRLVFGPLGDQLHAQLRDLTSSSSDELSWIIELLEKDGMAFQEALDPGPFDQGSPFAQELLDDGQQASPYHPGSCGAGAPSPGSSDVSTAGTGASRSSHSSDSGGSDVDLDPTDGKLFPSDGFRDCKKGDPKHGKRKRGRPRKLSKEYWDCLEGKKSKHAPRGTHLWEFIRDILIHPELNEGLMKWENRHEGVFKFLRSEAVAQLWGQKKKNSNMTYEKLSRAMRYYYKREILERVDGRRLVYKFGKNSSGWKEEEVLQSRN
In short: as §1

ETV1 = ETV1 (Homo sapiens, UniProt P50549 1-477); settings: protein: recombinant; tags: N-terminal GST; dsDNA, one strand shown
ETV1, sequence (P50549 whole entry): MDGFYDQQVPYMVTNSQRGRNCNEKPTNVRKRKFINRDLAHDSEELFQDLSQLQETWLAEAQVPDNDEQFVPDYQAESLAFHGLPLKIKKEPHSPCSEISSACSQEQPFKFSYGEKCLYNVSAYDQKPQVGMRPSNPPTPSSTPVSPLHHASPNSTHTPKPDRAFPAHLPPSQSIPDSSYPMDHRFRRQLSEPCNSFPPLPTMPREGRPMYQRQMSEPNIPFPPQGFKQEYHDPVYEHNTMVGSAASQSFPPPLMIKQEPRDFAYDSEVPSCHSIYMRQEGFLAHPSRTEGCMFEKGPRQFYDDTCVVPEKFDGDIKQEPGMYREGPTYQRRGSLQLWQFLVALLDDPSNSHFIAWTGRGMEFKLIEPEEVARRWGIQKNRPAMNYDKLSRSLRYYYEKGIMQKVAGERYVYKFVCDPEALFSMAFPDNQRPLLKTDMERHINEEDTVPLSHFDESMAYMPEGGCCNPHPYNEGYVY
In short: as §1

ERF = target: T6, ERF (Homo sapiens, UniProt P50548 1-548); settings: protein: recombinant; tags: N-terminal GST; dsDNA, one strand shown
T6 sequence: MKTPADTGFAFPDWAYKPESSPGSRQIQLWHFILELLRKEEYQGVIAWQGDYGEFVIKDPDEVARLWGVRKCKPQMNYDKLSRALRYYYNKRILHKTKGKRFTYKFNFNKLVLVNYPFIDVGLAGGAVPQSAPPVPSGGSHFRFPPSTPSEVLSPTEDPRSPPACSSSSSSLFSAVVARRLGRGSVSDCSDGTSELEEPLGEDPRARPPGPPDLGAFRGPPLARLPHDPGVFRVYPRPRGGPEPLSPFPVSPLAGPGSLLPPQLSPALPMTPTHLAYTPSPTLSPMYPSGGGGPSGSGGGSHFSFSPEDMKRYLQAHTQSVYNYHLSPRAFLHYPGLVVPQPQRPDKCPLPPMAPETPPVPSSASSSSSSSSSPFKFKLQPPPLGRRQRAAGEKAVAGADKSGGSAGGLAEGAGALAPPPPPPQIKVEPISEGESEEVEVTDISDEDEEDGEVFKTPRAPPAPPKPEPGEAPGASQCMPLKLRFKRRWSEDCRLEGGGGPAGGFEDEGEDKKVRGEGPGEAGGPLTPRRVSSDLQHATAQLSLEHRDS
In short: as §1

ETV3L = target: T7, ETV3L (Homo sapiens, UniProt Q6ZN32 1-361); settings: protein: recombinant; tags: N-terminal GST; dsDNA, one strand shown
T7 sequence: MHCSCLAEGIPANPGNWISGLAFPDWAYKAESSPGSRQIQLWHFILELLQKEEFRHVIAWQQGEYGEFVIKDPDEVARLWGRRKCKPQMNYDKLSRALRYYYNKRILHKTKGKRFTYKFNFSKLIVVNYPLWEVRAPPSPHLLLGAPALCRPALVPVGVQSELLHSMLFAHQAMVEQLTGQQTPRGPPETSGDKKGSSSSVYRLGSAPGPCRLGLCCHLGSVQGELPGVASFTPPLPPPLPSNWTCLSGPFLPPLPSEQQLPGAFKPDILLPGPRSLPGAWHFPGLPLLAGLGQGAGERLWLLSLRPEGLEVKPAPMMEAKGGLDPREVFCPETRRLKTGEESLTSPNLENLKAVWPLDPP
In short: as §1

ETS2 = target: T8, ETS2 (Homo sapiens, UniProt P15036 1-469); settings: protein: recombinant; tags: N-terminal GST; dsDNA, one strand shown
T8 sequence: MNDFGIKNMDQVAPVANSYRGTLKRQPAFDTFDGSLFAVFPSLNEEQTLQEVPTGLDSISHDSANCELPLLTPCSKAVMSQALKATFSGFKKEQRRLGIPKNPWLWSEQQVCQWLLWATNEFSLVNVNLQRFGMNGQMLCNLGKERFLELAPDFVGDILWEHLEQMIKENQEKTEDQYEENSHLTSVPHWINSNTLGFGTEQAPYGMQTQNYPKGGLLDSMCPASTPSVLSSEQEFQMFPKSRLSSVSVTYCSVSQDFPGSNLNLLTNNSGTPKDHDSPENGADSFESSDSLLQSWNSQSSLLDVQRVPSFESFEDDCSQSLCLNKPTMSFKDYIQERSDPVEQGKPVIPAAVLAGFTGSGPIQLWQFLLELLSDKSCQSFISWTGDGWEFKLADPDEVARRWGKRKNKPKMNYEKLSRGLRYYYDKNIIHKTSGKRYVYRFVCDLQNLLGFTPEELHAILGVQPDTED
In short: as §1

SPDEF = target: T9, SPDEF (Homo sapiens, UniProt O95238 1-335); settings: protein: recombinant; tags: N-terminal GST; dsDNA, one strand shown
T9 sequence: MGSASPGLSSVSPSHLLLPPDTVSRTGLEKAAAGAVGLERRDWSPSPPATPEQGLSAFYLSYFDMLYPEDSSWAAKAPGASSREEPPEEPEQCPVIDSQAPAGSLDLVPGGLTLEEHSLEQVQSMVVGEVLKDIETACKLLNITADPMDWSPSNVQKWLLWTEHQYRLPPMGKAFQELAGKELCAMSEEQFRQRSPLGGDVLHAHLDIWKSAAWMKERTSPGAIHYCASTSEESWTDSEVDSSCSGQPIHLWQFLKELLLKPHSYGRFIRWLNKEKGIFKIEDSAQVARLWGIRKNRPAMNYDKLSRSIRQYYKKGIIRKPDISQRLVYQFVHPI
In short: as §1

ETV7 = target: T10, ETV7 (Homo sapiens, UniProt Q9Y603 1-341); settings: protein: recombinant; tags: N-terminal GST; dsDNA, one strand shown
T10 sequence: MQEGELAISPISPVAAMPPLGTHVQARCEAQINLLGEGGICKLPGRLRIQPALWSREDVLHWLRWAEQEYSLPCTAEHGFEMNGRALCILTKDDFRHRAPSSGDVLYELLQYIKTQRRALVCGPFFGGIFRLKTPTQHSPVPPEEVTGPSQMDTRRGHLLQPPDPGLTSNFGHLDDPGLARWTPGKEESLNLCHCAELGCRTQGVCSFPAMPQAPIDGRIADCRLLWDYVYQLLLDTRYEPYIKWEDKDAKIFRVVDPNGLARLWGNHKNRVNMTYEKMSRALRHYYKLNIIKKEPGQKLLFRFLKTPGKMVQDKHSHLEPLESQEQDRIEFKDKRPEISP
In short: as §1

ELF5 = target: T11, ELF5 (Homo sapiens, UniProt Q9UKW6-2 1-255); settings: protein: recombinant; tags: N-terminal GST; dsDNA, one strand shown
T11 sequence: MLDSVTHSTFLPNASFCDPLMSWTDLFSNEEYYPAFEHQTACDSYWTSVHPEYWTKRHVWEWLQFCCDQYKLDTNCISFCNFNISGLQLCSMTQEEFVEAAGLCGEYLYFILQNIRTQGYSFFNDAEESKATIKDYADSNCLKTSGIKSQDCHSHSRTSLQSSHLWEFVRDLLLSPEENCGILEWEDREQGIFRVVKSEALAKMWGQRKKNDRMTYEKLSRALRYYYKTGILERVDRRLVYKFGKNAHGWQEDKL
In short: as §1

ETV3 = target: T12, ETV3 (Homo sapiens, UniProt P41162-2 1-143); settings: protein: recombinant; tags: N-terminal GST; dsDNA, one strand shown
T12 sequence: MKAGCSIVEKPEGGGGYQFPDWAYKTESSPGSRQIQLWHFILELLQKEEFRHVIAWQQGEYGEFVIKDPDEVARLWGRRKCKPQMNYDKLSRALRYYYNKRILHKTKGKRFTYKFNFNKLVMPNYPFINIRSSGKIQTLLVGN
In short: as §1

ETV6 = ETV6 (Homo sapiens, UniProt P41212 1-452); settings: protein: recombinant; tags: N-terminal GST; dsDNA, one strand shown
ETV6, sequence (P41212 whole entry): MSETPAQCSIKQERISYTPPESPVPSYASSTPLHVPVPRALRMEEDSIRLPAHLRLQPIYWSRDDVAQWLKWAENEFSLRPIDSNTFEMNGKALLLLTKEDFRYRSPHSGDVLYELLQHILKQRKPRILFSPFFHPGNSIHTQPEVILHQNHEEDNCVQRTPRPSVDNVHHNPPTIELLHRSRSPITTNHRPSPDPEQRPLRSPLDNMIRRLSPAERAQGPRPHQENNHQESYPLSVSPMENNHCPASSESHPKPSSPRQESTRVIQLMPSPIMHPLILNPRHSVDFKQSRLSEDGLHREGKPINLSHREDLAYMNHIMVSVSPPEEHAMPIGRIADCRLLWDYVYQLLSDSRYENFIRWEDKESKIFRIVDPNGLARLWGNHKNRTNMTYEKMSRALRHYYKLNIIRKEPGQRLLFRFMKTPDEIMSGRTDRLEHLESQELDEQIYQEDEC
In short: as §1

Sequence: CATTTC
- binding signal (FEV): 2.2 fold enrichment (6-mer frequency, TF over GST control)
- binding signal (ETV5): 1.95 fold enrichment (6-mer frequency, TF over GST control)
- binding signal (HSF1): 1.13 fold enrichment (6-mer frequency, TF over GST control)
- binding signal (SPIC): 1.88 fold enrichment (6-mer frequency, TF over GST control)
- binding signal (ELF4): 1.73 fold enrichment (6-mer frequency, TF over GST control)
- binding signal (ELK4): 1.66 fold enrichment (6-mer frequency, TF over GST control)
- binding signal (ETV2): 1.78 fold enrichment (6-mer frequency, TF over GST control)
- binding signal (ELF3): 1.61 fold enrichment (6-mer frequency, TF over GST control)
- binding signal (ETV1): 1.84 fold enrichment (6-mer frequency, TF over GST control)
- binding signal (ERF): 1.72 fold enrichment (6-mer frequency, TF over GST control)
- binding signal (ETV3L): 1.81 fold enrichment (6-mer frequency, TF over GST control)
- binding signal (ETS2): 1.87 fold enrichment (6-mer frequency, TF over GST control)
- binding signal (SPDEF): 1.75 fold enrichment (6-mer frequency, TF over GST control)
- binding signal (ETV7): 1.68 fold enrichment (6-mer frequency, TF over GST control)
- binding signal (ELF5): 2.15 fold enrichment (6-mer frequency, TF over GST control)
- binding signal (ETV3): 1.87 fold enrichment (6-mer frequency, TF over GST control)
- binding signal (ETV6): 2.02 fold enrichment (6-mer frequency, TF over GST control)
